Results: PubChem BioAssay (NCI)
The panel holds about 83,000 compounds, 20% with a hit somewhere; the sample as a whole holds those more often.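 The test compound was applied at a single concentration to cells in 96-well plates for 48 hours, and percent growth was recorded.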 A number with no mark means an inactive call. The source made the active and inactive calls. How the source made its calls: active means growth percent below 10; inactive means the rest.

What follows are compounds tested on HL-60(TB) leukemia (assay: NCI-60 one-dose screen, 48 h (100 = growth as untreated, 0 = no growth, -100 = all killed)). Conditions: 10 µM unless noted.
For `O=c1[nH]c(NCc2nnnn2-c2ccc(Br)cc2)nc2sc3c(c12)CCCC3`, the growth was 103%. Compound `CCCCCCCCCCCCc1ccc(C(=O)/C=C/C(=O)O)cc1` has a growth of 26.6%. With `COc1cc(OC)c(/C=C/c2cc[n+](C)c3ccccc23)c(OC)c1` the growth was -25.6% (active). For `Cc1nc2cc(Nc3nc(N4CCCCC4)nc(N4CCOCC4)n3)ccc2n1Cc1ccccc1`, the growth was 75%. `Cc1cc(Cl)c2c(N(C)C)cccc2n1` was tested, and the growth was 97.3%. For `COc1cc2nc3cc([N+](=O)[O-])ccc3c(Cl)c2cc1OC`, the growth was 109%. For `COc1ccc2nc3ccccc3c(NCc3ccc(Cl)cc3)c2c1`, the growth was -64.5% (active). `COc1cc2c(cc1OC)-c1ccc3cc4c(cc3c1N(CCCN(C)C)C2)OCO4` gave a growth of 30.4%. `CCOC1Oc2ccccc2C(=O)/C1=N/c1nccs1` (stereo not given) was tested, and the growth was 106%. With `CCCNC(=O)Oc1ccc(/C(=C(\C)c2ccccc2)c2ccc(OCCCN(C)C)cc2)cc1` the growth was 65.3%. `COc1cc(C2=Nc3c(N)nc(N)nc3NC(c3cccc(Nc4ccnc5cc(C(F)(F)F)ccc45)c3)C2)cc(OC)c1OC` (stereo not given) was tested, and the growth was 63.2%. For `CC(C)C(NC(=O)C1(NC(=O)OCc2ccccc2)CCCC1)C(=O)O` (stereo not given), the growth was 90.8%. In the case of `Cc1cc(N)ccc1-c1ccc(N)cc1C`, the growth is reported as 84.6%. `Cc1ccc(OCC(=O)Nc2ccc(Oc3ccccc3)cc2)c([N+](=O)[O-])n1` gave a growth of 69%. For `COc1ccc(C(=O)Nn2c(NCC(=O)N3c4ccccc4Sc4ccccc43)nnc2-c2ccc(O)cc2)cc1`, the growth was 94.3%. In the case of `Clc1cc(Cl)cc(N2N=C(c3cccc(Nc4ccncc4)c3)CC2c2ccc(Br)cc2)c1` (stereo not given), the growth is reported as 17.3%. `NC(=O)c1ccc(Br)o1` was tested, and the growth was 96.8%. With `COc1ccc(C(O)(CCC(C)C)C(CN2CCOCC2)c2ccc(Cl)cc2)cc1` (stereo not given) the growth was 20.9%. `O=C(Cc1ccc(Nc2ccnc(C(F)(F)F)c2)cc1)N/N=C/c1ccccc1O` gave a growth of 69.1%. Work on `Cc1nn(-c2ccccc2)c(-n2ccnc2)c1/C=N/Nc1nc(-c2ccc(F)cc2)cs1` yielded a growth of 94.4%. In the case of `Cn1cnc2c(F)c(Nc3ccc(Br)cc3Cl)c(C(=O)NOCCO)cc21`, the growth is reported as 24.5%. `C=CCNC(=O)Cc1c(-c2ccc(OC)cc2)oc2c(OC)c3c(c(OC)c12)OCO3` was tested, and the growth was 102%. `CC(=O)OC[C@H](O)[C@@]1(O)CC[C@H]2[C@@H]3CCC4=CC(=O)CC[C@]4(C)[C@H]3[C@@H](O)C[C@@]21C` gave a growth of 101%. Work on `CCCCC1Nc2nc(SC)n(C)c(=O)c2CN(Cc2ccccc2)C1=O` (stereo not given) yielded a growth of 111%. `C=C(C)[C@@H]1CC[C@]2(C(=O)N3CCN(C)CC3)CC[C@]3(C)[C@H](CC[C@@H]4[C@@]5(C)C/C(=C/c6ccncc6)[C@H](O)C(C)(C)[C@@H]5CC[C@]43C)[C@@H]12` was tested, and the growth was -25.2% [100 µM] (active). For `C/C=C(/C)C(=O)O[C@@H]1CC(C)(C)CC2C34OC(=O)[C@@]21CC[C@@]3(C)[C@]1(C)CCC2C(C)(C)C(=O)CC[C@]2(C)C1C[C@@H]4Cl` (stereo not given in full), the growth was 101%. With `Cc1ccc(C)c2c1CCC2=O` the growth was 134%. `COc1ccc(C2C=C(c3ccc(Cl)cc3)N=C3SC=C(C)N32)c(Br)c1` (stereo not given) was tested, and the growth was 7.64% (active). For `N#CC1C(C#N)C(C(=O)c2ccc(Br)cc2)N2c3ccccc3C=CC12` (stereo not given), the growth was 94.3%. In the case of `COc1ccc(/C=C/C(=O)c2cc3c(N)c(C(=O)Nc4cccc(Cl)c4C)sc3nc2C)cc1`, the growth is reported as 4.92% (active). `O=C(/C=C/c1ccc(Cl)cc1)c1ccc(-n2cc(CN3CCN(c4cc5c(cc4F)c(=O)c(C(=O)O)cn5C4CC4)CC3)nn2)cc1` showed a growth of 99%. Work on `COCCCNc1nc(NC(=O)c2cc(OC)cc(OC)c2)cc(-c2cccnc2)n1` yielded a growth of 90.2%. With `Cc1cc2c(cc1C)N(C(=O)CCl)CCN2C(=O)CCl` the growth was -41.3% (active). With `COc1ccc(C(=O)/C=C/c2c(Cl)c3c(c(OC)c2Cl)OCC(=O)N3)cc1` the growth was 13.8%. `CCCCC1(O)CCCCC1` was tested, and the growth was 99.1%. `CC(O)(c1ccccc1)C(c1ccccc1)C1CCCCN1` (stereo not given) gave a growth of 78.9%. Compound `CC1NC(=O)NC1CCCCCC(=O)O` (stereo not given) has a growth of 107%. With `CCc1nc(N)nc(N)c1C#CC(C)c1cc(-c2ccnc(C)c2)c2oc(C)nc2c1` (stereo not given) the growth was -42.4% (active). For `Nc1nc(-c2cc3c(cc2Cl)NC(=O)/C3=C/c2ccc(Cl)cc2)cs1`, the growth was -11.7% (active). With `Nc1ccc(-c2ccc(N)c(Br)c2)cc1Br` the growth was 7.99% (active).
